# Reference: PubChem BioAssay AID1918 (Vanderbilt High Throughput Screening Facility, 2009)
# About 2,500 (1.9%) of roughly 130,000 compounds were called active. Only a selection was taken, and actives are over-represented in it overall. A number with no mark means an inactive call.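 The calls were made as follows: active = signal ratio slope over the read window, or its plate-corrected B-score, at least 3 SD from the plate mean, either direction; inactive = the rest.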
# Target: ATP-sensitive inward rectifier potassium channel 1 (Homo sapiens) (UniProt P48048)
# Sequence (P48048 whole entry, looked up): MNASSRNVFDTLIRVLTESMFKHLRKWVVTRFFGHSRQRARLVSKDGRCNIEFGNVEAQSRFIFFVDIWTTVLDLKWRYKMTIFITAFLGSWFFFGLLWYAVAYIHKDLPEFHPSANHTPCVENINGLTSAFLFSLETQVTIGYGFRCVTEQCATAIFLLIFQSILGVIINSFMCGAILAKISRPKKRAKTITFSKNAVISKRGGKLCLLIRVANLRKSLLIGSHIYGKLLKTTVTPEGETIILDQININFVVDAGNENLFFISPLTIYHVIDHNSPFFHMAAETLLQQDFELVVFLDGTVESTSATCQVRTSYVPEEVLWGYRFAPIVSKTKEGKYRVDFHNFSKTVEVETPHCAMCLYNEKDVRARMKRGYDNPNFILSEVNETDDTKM
# Experiment: Kir1.1 channel activity modulation, library screen – cell-based, thallium flux, MLSMR library, primary screen (AID 1918);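 also: B-score of the F/F0 ratio slope over 7 to 12 s after thallium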
# Details: Tet-inducible ROMK, thallium flux fluorescence; at 10 µM; actives lie on both sides
row,SMILES,B-score
1,Cc1cc(C)n(CC(=O)Nc2ccc([N+](=O)[O-])cc2)n1,0.748
2,S=c1[nH]nc(-c2ccccc2)n1/N=C/c1c[nH]c2ccccc12,1.36
3,CC(=O)Oc1ccc(C)cc1N1C(=O)c2ccc(C(=O)O)cc2C1=O,0.575
4,COc1ccccc1CC(NC(C)=O)C(=O)NC1CCN(C(=O)Nc2ccccc2Cl)CC1 (centres undefined),-0.0342
5,O=C(CCC(=O)OCc1ccc(Cl)cc1)Nc1ccccc1,1.21
6,CC(C)OC(=O)CN1C(=O)C(=O)c2ccccc21,-0.327
7,COc1ccc(NC(=O)C(C)SCc2ccccc2)cc1 (centres undefined),0.339
8,O=C(NC(=O)N1CCOCC1)c1ccccc1,0.751
9,Cc1ccc(NC(=O)C(=O)NCC2CCN(C(=O)c3cccc([N+](=O)[O-])c3)CC2)cc1,0.475
10,Cc1ccc(S(=O)(=O)NCC(=O)N2CCN(c3ccccn3)CC2)cc1,0.248
11,O=C(Cc1ccc([N+](=O)[O-])cc1)N/N=C/c1ccco1,-1.24
12,O=S(=O)(c1ccccc1)N(CC(O)CN1CCCCC1)c1ccccc1 (centres undefined),-0.476
13,Cc1ccc(N(CC(O)CN2CCCC2)S(=O)(=O)c2ccccc2)cc1 (centres undefined),-0.891
14,CCc1nnc(NC(=O)CSc2nc(SC)ns2)s1,-0.0846
15,COc1ccc(Cl)cc1C(=O)NNC(=S)NC(=O)/C=C/c1ccco1,1.26
16,CCC1(C)Cc2c(sc3nc(SC)nc(N)c23)CO1 (centres undefined),-1.15
17,C=C(C)C1CC=C(C)/C(=N/NC(=O)CCCNc2cccc(C)c2)C1 (centres undefined),1.1
18,Cc1ccc(NC(=O)CN2CCC(C(N)=O)CC2)cc1[N+](=O)[O-],-0.771
19,c1ccc2c(c1)CSc1sccc1C2=C1CCNCC1,-2.98 (active)
20,CC1CCCN(S(=O)(=O)c2ccc(N(C(=O)c3cnccn3)C(C(=O)NC3CCCCC3)c3cccs3)cc2)C1 (centres undefined),-3.38 (active)
21,O=C(CN1CCCCCC1)NCCN1C(=O)S/C(=C\c2ccccc2Cl)C1=O,-2.58 (active)
22,CC1=C/C(=N\S(=O)(=O)c2ccccc2)C(C(C)C)=CC1=O,-2.34
23,Oc1c(C=Nc2cccc3nsnc23)ccc2ccccc12,-0.773
24,CCc1cccc2c(=O)c(C(=O)NCCCOC)c[nH]c12,0.0144

row,SMILES,B-score
1,O=C(CCN1CCc2ccccc2C(O)(c2ccccc2)C1)c1ccc2c(c1)OCCO2 (centres undefined),-3.53 (active)
2,CCCCCOC(=O)c1ccc(N2C(=O)C3C4C=CC(C4)C3C2=O)cc1 (centres undefined),-0.208
3,CN(Cc1ccccc1)Cc1ccccc1F,0.0291
4,COC(=O)c1ccccc1NC(=O)C1CCN(S(=O)(=O)c2cc(OC)ccc2OC)CC1,2.29 (active)
5,N#C/C(=C\c1ccccc1C(F)(F)F)C(=O)Nc1ccccc1F,-4.23 (active)
6,O=C(CN(C(=O)c1csnn1)c1cccc(F)c1)NCc1ccc(F)cc1,0.442
7,CSCCNCc1cn(-c2ccc(F)cc2F)nc1-c1ccccc1C,-0.924
8,COc1ccccc1-n1c(C)nc2cc(C(=O)NCc3ccc4c(c3)OCO4)ccc21,2.52 (active)
9,CN1/C(=C\C(=O)c2cccnc2Cl)C(C)(C)c2ccccc21,0.168
10,CC(C)OCCCNC(=O)C1CC(=O)N(C2CCCCCCC2)C1 (centres undefined),-0.488
11,CCOC(=O)C1CCCN(C(=O)COc2ccc(N(C)S(=O)(=O)c3ccc(C)cc3)cc2)C1 (centres undefined),0.882
12,CNC(=O)/C(C#N)=C/c1c(F)cccc1Cl,-5.65 (active)
13,CCOC(=O)C(C)Oc1cccc2c(=O)n(CC(=O)NCCc3ccc(OC)c(OC)c3)ccc12 (centres undefined),-0.831
14,CN(C)c1ccc(C=C2C(=O)OC3(CCCC3)OC2=O)cc1,-4.03 (active)
15,Cc1cccc(OP(=O)(Nc2c(C)n(C)n(-c3ccccc3)c2=O)Oc2cccc(C)c2)c1,-0.868
16,CCOC(=O)C1=C(C)N=c2s/c(=C\C(=O)OC)c(=O)n2C1c1ccc(OC)cc1 (centres undefined),-6.39 (active)
17,COc1ccc(-n2c(O)c(C=NCC(c3ccco3)N3CCCC3)c3ccccc3c2=O)cc1OC (centres undefined),0.182
18,O=C(CCC1CCCN(C(=O)Cc2ccc(F)cc2)C1)N1CCN(c2ccccn2)CC1 (centres undefined),2.32
19,COc1ccc(S(=O)(=O)N2CCCCCC2)cc1C(=O)OCC(=O)Nc1cc(C)on1,0.559
20,NC(=O)c1ccccc1N(Cc1ccccc1)S(=O)(=O)c1ccccc1,3.2 (active)
21,CCOc1ncccc1C(=O)OCC(=O)NC1CC1,0.144
22,CN(C)/C=C(/C(=O)c1ccccc1Cl)S(C)(=O)=O,0.383
23,O=C(N/C(=C\c1ccc(F)cc1)C(=O)N1CCCCCC1)c1ccccc1,0.658
24,O=C(NCc1ccc(Cl)cc1)NCc1ccc(Cl)cc1,-0.951

row,SMILES,B-score
1,Cc1cc(/C=C2/NC(=O)NC2=O)c(C)n1-c1cccnc1,0.0128
2,O=C(C(Cl)Cl)N1CCN(c2ccccn2)CC1,0.591
3,CC(=O)c1cccc(CN2CCC(CO)(Cc3ccccc3)CC2)c1,-0.319
4,COC(=O)C(C)C1Sc2ccccc2NC1=O (centres undefined),-0.193
5,COc1ccc(CC(=O)Nc2cc(S(=O)(=O)N3CCCCC3)ccc2N2CCN(C)CC2)cc1,0.269
6,COc1ccc(-c2[nH]ncc2CN(C)Cc2c(C)n[nH]c2C)c(OC)c1,1.28 (active)
7,CS(=O)(=O)c1ccc2c(c1)SC1=NC(=O)/C(=C/c3ccco3)C(=N)N12,0.317
8,Cc1ccc(N2C(=O)SC(N(CC(=O)O)c3ccc(C)cc3)C2=O)cc1 (centres undefined),0.244
9,COc1ccc(C2C(C(C)=O)=C(O)C(=O)N2c2nccs2)cc1 (centres undefined),0.28
10,CN(NC(=O)c1ccccc1F)c1nc(C(F)(F)F)nc2ccccc12,2.83 (active)
11,O=C(Nc1cccc(C(F)(F)F)c1)c1ccc(N2CCNCC2)c([N+](=O)[O-])c1,-4.07 (active)
12,COc1ccc(-c2[nH]ncc2CN(C)Cc2cc(C)[nH]n2)c(F)c1,0.139
13,COc1ccc(C(=O)NC2CCN(C(=S)Nc3ccccc3)CC2)cc1,0.59
14,S=C(NCc1ccco1)Nc1ccc2c(c1)OCCO2,0.904
15,Cc1cc(C)n(-c2nc(C(F)(F)F)nc3ccccc23)n1,-0.0244
16,CCSc1sc(CC)cc1C=O,4.04 (active)
17,O=C(Cn1ncc(N2CCCC2)c(Br)c1=O)c1ccc(Cl)cc1,-0.342
18,COc1ccc(C(=O)NC2CCN(C(=S)NCCc3ccccc3)CC2)cc1,-0.464
19,CCOC(=O)CSc1nnc(-c2ccc([N+](=O)[O-])cc2)o1,-0.954
20,CCOc1ccc(Br)cc1S(=O)(=O)N1CCC(C(=O)O)CC1,-0.0303
21,COc1cccc(C(=O)Nc2cccnc2)c1OC,1.32
22,S=C(c1ccc(-c2ccccc2)o1)N1CCCCC1,-1.97
23,CSc1nc2nc3c(c(=O)n2[nH]1)CCC3,1.45 (active)
24,O=C(NNC(=S)NCCCN1CCOCC1)c1ccncc1,-0.0357

row,SMILES,B-score
1,CCOC(=O)C1=C(CSc2nccn2C)NC(=O)NC1c1ccc(OC)cc1 (centres undefined),0.553
2,Cc1ccc2c(c1)C(O)(CC(=O)c1cccc(-n3cccc3)c1)C(=O)N2 (centres undefined),0.00843
3,CC(=O)n1c(C=Nc2ccccc2)c(O)c2ccccc21,-1.73
4,COc1ccccc1-n1ccnc1SCC(=O)NC(C)(C)C,-0.243
5,Cc1ccc(C(=O)O)cc1NC(=O)c1ccc(Cn2nc(C)c(Cl)c2C)o1,-0.188
6,COc1ccccc1C(c1nnnn1CC1CCCO1)N1CCN(c2ccccc2)CC1 (centres undefined),-0.18
7,Cc1ccc(C)c(NC(=O)CCC(=O)N/N=C2/CC(=O)CC(C)(C)C2)c1,-0.197
8,CCOC(=O)C(NC(C)=O)C(=O)Nc1ccc(OC)cc1 (centres undefined),2.1
9,CC(NC(=O)c1ccc(N2CCNCC2)c([N+](=O)[O-])c1)C12CC3CC(CC(C3)C1)C2 (centres undefined),-1.39
10,O=C1[C@@H]2C(c3cccnc3)=NO[C@@H]2C(=O)N1c1ccc(Cl)cc1Cl,0.0407
11,CN(c1ccccc1)c1ccc(/C=c2\s/c(=C(/C#N)C(=O)C(C)(C)C)n(Cc3ccco3)c2=O)cc1,-5.56 (active)
12,O=C(NC1CCCC1)C(c1ccccn1)N(C(=O)c1csnn1)C1CCCC1 (centres undefined),0.761
13,NC1=NC(=O)C(Cc2cccc(Cl)c2)S1 (centres undefined),-2.18
14,O=C(CSc1nc2ccccc2o1)N/N=C/c1ccccc1C(=O)O,0.754
15,Cc1[nH]c2ccccc2c1/C=C(/C#N)C(=O)NC(C)C,0.27
16,COc1ccc(-c2ccc(CNCCCN3CCOCC3)o2)cc1Cl,-0.161
17,CCOc1ccc(C(C)C)cc1S(=O)(=O)n1nc(C)cc1C,-0.531
18,Cc1ccc(NC(=O)c2cccnc2C(=O)Nc2ccc(C)cc2)cc1,0.166
19,CCC(C)(C)NC(=O)C(c1ccccn1)N(C(=O)c1csnn1)c1ccccc1 (centres undefined),0.633
20,CCc1nc2ccccc2c(C(=O)NCc2ccc(OC)cc2)c1C,0.0138
21,CCOC(=O)Cn1c(N)c(C(=O)OC)sc1=S,-0.216
22,COc1cccc(NC(=O)COC(=O)CCOc2ccccc2OC)c1,2.55
